Assays:
Assay in all cases: DAPPL (digital affinity profiling via proximity ligation, sequencing); 10 mM Tris-HCl pH 7.5, 50 mM NaCl, 1 mM DTT, 4% glycerol, room temperature, 30 min; GST-TFs on glutathione beads, 16-mer random dsDNA library, 0.1% formaldehyde crosslink after washing; high values mean tight binding
FLI1 = target: T1, FLI1 (Homo sapiens, UniProt Q01543 1-452); conditions: protein: recombinant; tags: N-terminal GST; dsDNA, one strand shown
T1 sequence: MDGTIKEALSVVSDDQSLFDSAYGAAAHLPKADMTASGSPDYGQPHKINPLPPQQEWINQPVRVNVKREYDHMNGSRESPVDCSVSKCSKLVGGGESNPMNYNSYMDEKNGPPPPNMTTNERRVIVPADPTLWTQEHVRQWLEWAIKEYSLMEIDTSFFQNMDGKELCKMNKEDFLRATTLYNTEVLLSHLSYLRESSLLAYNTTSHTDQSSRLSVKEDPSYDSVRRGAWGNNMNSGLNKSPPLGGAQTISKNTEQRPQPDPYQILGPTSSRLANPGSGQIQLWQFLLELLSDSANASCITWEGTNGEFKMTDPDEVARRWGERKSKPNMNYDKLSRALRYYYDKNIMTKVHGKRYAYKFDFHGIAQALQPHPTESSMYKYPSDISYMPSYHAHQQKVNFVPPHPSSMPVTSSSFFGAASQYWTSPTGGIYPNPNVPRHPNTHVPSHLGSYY
How it was run: (§1)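 Pools of DNA-barcoded human transcription factors, expressed in yeast as GST fusions on glutathione beads and combined with a tag-only sample, were incubated with 200 nmole of a 16-mer random double-stranded DNA library. Incubation took 30 min at room temperature in Tris/NaCl/DTT/glycerol buffer and was followed by washing, 0.1% formaldehyde crosslinking, proximity ligation (BsaI/T4 ligase, 1 h, 37 °C), PCR amplification and sequencing on an Illumina NextSeq500. Binding signal is the ratio of a hexamer's read frequency for a factor to its frequency for the tag-only sample.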

ELK1 = target: T2, ELK1 (Homo sapiens, UniProt P19419 1-428); conditions: protein: recombinant; tags: N-terminal GST; dsDNA, one strand shown
T2 sequence: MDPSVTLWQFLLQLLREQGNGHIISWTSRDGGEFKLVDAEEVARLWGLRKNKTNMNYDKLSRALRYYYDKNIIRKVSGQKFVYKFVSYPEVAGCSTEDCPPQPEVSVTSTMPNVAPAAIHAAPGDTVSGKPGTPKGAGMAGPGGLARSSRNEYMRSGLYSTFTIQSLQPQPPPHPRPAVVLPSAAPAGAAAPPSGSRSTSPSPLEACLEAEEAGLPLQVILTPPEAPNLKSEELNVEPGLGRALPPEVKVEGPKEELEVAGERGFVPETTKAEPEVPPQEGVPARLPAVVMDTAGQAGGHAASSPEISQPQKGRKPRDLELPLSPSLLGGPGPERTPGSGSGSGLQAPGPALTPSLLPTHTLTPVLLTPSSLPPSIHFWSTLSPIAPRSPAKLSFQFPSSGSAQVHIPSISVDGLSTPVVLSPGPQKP
How it was run: as §1

GABPA = target: T3, GABPA (Homo sapiens, UniProt Q06546 1-454); conditions: protein: recombinant; tags: N-terminal GST; dsDNA, one strand shown
T3 sequence: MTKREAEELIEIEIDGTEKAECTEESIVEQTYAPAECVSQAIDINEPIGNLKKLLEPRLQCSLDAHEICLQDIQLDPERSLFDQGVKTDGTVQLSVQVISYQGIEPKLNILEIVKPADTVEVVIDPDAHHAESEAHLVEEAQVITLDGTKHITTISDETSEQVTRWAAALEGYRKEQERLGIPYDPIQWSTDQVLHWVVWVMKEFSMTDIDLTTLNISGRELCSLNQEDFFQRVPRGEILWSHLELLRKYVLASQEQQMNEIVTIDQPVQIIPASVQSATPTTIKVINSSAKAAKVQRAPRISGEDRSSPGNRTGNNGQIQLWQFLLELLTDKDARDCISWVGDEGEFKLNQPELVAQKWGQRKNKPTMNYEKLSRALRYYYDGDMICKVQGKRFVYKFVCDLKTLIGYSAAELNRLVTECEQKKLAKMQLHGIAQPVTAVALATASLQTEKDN
How it was run: as §1

ERG = target: T4, ERG (Homo sapiens, UniProt P11308 1-479); conditions: protein: recombinant; tags: N-terminal GST; dsDNA, one strand shown
T4 sequence: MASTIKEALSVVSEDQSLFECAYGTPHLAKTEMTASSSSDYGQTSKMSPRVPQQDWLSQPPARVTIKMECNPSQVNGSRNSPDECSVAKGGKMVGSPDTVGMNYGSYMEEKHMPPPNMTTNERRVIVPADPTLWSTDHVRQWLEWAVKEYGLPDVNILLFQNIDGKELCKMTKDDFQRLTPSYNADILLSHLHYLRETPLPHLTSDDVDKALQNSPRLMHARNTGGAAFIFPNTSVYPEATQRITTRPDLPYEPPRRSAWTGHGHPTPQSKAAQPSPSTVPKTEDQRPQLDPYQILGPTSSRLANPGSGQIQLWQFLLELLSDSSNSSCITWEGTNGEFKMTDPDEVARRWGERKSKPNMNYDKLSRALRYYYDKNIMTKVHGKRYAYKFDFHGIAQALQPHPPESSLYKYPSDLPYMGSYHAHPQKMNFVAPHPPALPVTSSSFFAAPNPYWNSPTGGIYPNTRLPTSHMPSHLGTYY
How it was run: as §1

ELF1 = ELF1 (Homo sapiens, UniProt P32519 1-619); conditions: protein: recombinant; tags: N-terminal GST; dsDNA, one strand shown
ELF1, sequence (P32519 whole entry): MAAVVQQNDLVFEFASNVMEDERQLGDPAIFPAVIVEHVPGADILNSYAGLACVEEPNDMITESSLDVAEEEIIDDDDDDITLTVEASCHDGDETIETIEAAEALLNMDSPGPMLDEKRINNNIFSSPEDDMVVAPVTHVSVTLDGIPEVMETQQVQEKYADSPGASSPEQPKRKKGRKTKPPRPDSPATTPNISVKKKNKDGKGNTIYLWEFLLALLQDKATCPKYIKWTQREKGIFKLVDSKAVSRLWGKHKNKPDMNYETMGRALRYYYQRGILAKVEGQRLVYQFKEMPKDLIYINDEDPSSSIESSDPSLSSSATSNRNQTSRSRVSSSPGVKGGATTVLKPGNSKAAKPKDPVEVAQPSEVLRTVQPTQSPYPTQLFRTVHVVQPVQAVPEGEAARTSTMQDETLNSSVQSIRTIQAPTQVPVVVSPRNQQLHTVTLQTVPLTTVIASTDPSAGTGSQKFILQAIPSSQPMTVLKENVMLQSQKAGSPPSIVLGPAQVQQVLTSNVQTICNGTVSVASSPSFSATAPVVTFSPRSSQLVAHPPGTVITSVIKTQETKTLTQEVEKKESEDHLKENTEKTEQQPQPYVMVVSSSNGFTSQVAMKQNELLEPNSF
How it was run: as §1

EHF = target: T5, EHF (Homo sapiens, UniProt Q9NZC4 1-300); conditions: protein: recombinant; tags: N-terminal GST; dsDNA, one strand shown
T5 sequence: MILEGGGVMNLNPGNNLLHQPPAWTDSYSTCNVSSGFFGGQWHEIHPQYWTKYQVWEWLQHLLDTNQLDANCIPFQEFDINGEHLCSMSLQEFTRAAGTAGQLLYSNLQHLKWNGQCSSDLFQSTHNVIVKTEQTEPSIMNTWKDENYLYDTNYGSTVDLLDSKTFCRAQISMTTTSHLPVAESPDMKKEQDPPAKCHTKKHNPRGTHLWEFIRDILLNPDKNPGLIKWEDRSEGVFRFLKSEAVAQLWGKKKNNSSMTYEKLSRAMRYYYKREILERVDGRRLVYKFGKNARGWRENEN
How it was run: as §1

SPI1 = SPI1 (Homo sapiens, UniProt P17947 1-270); conditions: protein: recombinant; tags: N-terminal GST; dsDNA, one strand shown
How it was run: as §1

SPIB = SPIB (Homo sapiens, UniProt Q01892 1-262); conditions: protein: recombinant; tags: N-terminal GST; dsDNA, one strand shown
SPIB, sequence (Q01892 whole entry): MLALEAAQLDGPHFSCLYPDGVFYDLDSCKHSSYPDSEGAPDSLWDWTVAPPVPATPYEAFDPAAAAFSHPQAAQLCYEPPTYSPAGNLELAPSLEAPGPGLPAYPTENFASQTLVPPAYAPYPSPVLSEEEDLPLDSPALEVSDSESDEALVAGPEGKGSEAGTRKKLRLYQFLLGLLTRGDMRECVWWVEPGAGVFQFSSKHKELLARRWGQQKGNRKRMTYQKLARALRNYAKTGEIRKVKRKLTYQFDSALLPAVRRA
How it was run: as §1

ELK3 = target: T6, ELK3 (Homo sapiens, UniProt P41970 1-407); conditions: protein: recombinant; tags: N-terminal GST; dsDNA, one strand shown
T6 sequence: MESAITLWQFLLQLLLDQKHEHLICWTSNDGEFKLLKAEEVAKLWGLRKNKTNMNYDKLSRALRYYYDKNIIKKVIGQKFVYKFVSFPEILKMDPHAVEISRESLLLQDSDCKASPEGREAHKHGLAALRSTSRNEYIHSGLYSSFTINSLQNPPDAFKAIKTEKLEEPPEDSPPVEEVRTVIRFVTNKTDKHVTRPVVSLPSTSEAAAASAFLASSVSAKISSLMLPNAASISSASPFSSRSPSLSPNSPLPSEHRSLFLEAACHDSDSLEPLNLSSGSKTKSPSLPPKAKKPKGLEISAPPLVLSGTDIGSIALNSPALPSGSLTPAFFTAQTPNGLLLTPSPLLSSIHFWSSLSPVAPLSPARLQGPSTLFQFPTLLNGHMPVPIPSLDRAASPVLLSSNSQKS
How it was run: as §1

FEV = target: T7, FEV (Homo sapiens, UniProt Q99581 1-238); conditions: protein: recombinant; tags: N-terminal GST; dsDNA, one strand shown
T7 sequence: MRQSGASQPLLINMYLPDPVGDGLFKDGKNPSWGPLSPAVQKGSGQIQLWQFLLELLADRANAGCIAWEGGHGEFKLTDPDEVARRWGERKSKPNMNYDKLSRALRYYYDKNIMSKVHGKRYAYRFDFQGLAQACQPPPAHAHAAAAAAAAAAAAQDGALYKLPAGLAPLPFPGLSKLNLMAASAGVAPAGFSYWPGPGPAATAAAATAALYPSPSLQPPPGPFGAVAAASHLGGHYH
How it was run: as §1

ETV5 = ETV5 (Homo sapiens, UniProt P41161 1-510); conditions: protein: recombinant; tags: N-terminal GST; dsDNA, one strand shown
ETV5, sequence (P41161 whole entry): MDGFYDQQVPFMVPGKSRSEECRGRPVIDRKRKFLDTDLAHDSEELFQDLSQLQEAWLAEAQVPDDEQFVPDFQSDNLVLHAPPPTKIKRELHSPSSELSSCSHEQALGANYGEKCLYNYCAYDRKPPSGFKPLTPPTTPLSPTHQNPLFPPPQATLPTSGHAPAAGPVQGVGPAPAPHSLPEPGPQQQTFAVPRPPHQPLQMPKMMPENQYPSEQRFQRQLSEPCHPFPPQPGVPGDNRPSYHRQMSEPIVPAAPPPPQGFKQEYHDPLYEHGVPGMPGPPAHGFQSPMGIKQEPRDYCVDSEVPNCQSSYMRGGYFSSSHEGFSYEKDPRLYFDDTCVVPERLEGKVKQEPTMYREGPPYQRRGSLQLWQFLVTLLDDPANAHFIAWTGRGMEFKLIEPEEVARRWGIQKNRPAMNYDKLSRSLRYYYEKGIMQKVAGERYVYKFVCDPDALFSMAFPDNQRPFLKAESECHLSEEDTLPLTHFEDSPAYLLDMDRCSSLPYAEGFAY
How it was run: as §1

HSF1 = HSF1 (Homo sapiens, UniProt Q00613 1-529); conditions: protein: recombinant; tags: N-terminal GST; chain copies: 3; dsDNA, one strand shown
HSF1, sequence (Q00613 whole entry): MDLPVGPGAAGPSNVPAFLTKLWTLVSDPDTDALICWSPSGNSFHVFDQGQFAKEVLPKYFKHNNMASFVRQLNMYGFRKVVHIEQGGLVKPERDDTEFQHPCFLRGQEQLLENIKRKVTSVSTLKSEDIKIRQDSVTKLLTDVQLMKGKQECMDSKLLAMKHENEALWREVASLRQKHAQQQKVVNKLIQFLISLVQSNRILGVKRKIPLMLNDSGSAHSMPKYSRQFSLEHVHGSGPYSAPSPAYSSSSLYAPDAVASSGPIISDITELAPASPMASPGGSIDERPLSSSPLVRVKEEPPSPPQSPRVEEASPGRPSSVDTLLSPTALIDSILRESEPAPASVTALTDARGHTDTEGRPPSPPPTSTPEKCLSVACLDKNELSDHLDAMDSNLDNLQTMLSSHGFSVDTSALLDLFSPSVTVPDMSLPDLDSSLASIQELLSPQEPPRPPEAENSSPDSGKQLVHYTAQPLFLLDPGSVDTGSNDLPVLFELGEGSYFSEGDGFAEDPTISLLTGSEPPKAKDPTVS
How it was run: as §1

SPIC = target: T8, SPIC (Homo sapiens, UniProt Q8N5J4 1-248); conditions: protein: recombinant; tags: N-terminal GST; dsDNA, one strand shown
T8 sequence: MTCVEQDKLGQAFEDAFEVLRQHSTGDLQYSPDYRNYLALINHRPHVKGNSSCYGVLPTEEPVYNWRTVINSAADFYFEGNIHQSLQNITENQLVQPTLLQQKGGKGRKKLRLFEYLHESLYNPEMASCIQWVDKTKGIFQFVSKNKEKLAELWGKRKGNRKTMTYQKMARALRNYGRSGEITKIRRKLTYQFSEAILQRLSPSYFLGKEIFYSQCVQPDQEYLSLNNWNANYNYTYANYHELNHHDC
How it was run: as §1

ELF4 = ELF4 (Homo sapiens, UniProt Q99607 1-663); conditions: protein: recombinant; tags: N-terminal GST; dsDNA, one strand shown
ELF4, sequence (Q99607 whole entry): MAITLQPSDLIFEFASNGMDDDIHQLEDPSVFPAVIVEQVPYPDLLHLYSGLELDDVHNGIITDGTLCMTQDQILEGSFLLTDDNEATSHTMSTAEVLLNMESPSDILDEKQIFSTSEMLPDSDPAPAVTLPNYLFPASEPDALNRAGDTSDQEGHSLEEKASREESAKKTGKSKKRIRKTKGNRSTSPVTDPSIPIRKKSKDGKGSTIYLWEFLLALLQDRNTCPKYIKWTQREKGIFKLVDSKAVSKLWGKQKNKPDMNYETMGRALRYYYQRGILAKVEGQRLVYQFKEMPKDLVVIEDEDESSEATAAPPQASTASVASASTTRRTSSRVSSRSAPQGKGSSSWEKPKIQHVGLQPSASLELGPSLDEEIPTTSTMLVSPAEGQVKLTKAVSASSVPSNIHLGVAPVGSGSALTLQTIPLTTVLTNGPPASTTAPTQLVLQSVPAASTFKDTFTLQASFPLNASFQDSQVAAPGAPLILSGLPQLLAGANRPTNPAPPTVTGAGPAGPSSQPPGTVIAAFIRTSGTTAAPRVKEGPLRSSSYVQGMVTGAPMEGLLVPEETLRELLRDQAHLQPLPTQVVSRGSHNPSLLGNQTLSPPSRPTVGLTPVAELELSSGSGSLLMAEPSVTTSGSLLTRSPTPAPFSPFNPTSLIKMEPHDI
How it was run: as §1

ELK4 = target: T9, ELK4 (Homo sapiens, UniProt P28324-2 1-405); conditions: protein: recombinant; tags: N-terminal GST; dsDNA, one strand shown
T9 sequence: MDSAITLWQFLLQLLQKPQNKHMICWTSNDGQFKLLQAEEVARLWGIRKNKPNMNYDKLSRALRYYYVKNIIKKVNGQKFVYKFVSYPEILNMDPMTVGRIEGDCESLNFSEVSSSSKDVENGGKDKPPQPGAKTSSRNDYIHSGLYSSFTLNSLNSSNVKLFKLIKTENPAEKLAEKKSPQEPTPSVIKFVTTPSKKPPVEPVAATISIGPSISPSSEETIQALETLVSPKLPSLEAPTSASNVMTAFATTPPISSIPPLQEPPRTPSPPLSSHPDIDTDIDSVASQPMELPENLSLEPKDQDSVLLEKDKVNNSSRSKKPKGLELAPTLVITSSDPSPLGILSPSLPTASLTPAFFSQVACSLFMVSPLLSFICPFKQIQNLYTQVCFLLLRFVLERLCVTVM
How it was run: as §1

ETV2 = target: T10, ETV2 (Homo sapiens, UniProt O00321 1-342); conditions: protein: recombinant; tags: N-terminal GST; dsDNA, one strand shown
T10 sequence: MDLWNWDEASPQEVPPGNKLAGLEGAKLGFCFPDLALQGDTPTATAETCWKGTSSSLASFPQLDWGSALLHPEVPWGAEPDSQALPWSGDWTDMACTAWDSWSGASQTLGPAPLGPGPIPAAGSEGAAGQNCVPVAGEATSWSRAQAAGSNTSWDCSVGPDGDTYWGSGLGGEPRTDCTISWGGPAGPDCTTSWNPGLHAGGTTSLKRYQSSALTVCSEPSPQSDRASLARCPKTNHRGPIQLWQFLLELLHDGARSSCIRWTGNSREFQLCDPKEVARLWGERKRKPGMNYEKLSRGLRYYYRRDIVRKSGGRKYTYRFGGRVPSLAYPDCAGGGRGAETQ
How it was run: as §1

ELF3 = target: T11, ELF3 (Homo sapiens, UniProt P78545 1-371); conditions: protein: recombinant; tags: N-terminal GST; dsDNA, one strand shown
T11 sequence: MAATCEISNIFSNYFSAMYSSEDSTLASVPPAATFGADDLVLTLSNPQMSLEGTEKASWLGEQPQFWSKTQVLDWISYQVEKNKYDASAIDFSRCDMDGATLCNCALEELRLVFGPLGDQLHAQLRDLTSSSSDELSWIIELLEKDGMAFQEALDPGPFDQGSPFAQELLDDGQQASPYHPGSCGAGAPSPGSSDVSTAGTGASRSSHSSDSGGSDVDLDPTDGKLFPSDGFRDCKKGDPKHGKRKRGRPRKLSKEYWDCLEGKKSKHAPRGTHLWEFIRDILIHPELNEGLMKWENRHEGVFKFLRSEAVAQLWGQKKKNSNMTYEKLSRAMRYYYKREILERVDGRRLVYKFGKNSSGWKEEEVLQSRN
How it was run: as §1

CRX = CRX (Homo sapiens, UniProt O43186 1-299); conditions: protein: recombinant; tags: N-terminal GST; dsDNA, one strand shown
CRX, sequence (O43186 whole entry): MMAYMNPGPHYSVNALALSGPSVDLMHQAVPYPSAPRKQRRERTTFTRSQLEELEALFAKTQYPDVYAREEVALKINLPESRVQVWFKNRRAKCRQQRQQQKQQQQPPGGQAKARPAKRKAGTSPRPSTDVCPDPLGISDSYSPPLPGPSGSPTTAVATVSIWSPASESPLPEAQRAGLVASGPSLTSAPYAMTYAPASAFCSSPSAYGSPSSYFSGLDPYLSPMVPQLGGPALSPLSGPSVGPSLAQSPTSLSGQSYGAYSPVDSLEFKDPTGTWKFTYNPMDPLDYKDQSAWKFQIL
How it was run: as §1

ETV1 = ETV1 (Homo sapiens, UniProt P50549 1-477); conditions: protein: recombinant; tags: N-terminal GST; dsDNA, one strand shown
ETV1, sequence (P50549 whole entry): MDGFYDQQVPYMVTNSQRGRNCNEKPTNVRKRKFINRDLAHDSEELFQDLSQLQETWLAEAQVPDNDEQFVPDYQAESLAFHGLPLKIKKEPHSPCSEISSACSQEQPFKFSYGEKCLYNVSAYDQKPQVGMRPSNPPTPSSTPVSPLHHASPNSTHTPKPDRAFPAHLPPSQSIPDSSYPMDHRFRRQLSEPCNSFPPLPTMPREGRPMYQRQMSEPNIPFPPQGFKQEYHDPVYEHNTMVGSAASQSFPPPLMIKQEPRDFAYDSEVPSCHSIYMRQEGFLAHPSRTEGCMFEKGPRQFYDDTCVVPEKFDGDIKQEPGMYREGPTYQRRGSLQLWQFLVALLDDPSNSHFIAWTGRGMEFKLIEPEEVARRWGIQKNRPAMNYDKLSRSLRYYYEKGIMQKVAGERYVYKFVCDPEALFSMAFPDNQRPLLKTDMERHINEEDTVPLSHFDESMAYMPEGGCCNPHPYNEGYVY
How it was run: as §1

In the case of CTCCCC, the binding signal (FLI1) is reported as 1.44 fold enrichment (6-mer frequency, TF over GST control), the binding signal (ELK1) is reported as 1.31 fold enrichment (6-mer frequency, TF over GST control) and the binding signal (GABPA) is reported as 1.41 fold enrichment (6-mer frequency, TF over GST control). The binding signal (ERG) was 1.45 fold enrichment (6-mer frequency, TF over GST control), the binding signal (ELF1) was 1.45 fold enrichment (6-mer frequency, TF over GST control) and the binding signal (EHF) was 1.56 fold enrichment (6-mer frequency, TF over GST control). The binding signal (SPI1) was 1.3 fold enrichment (6-mer frequency, TF over GST control), the binding signal (SPIB) was 1.38 fold enrichment (6-mer frequency, TF over GST control) and the binding signal (ELK3) was 1.4 fold enrichment (6-mer frequency, TF over GST control). The binding signal (FEV) was 1.4 fold enrichment (6-mer frequency, TF over GST control), the binding signal (ETV5) was 1.39 fold enrichment (6-mer frequency, TF over GST control) and the binding signal (HSF1) was 1.14 fold enrichment (6-mer frequency, TF over GST control). For the same sequence, the binding signal (SPIC) was 1.28 fold enrichment (6-mer frequency, TF over GST control), the binding signal (ELF4) was 1.42 fold enrichment (6-mer frequency, TF over GST control) and the binding signal (ELK4) was 1.38 fold enrichment (6-mer frequency, TF over GST control). The binding signal (ETV2) was 1.63 fold enrichment (6-mer frequency, TF over GST control), the binding signal (ELF3) was 1.25 fold enrichment (6-mer frequency, TF over GST control) and the binding signal (CRX) was 1.19 fold enrichment (6-mer frequency, TF over GST control). For the same sequence, the binding signal (ETV1) was 1.46 fold enrichment (6-mer frequency, TF over GST control).

Source: publication PMC7862700, “An all-to-all approach to the identification of sequence-specific readers for epigenetic DNA modifications on cytosine”
